# Assay outcomes as filed in PubChem BioAssay.
# FBW7 act: FBW7 E3 ligase activators, primary screen, biochemical, AlphaScreen, human. F-box/WD repeat-containing protein 7 (Homo sapiens), Q969H0. AlphaScreen FBW7–phospho-cyclin E peptide binding, activator screen. normalized activity (activation), % at 26.1 µM. actives 0.13% (n = 650,000); in the data active means normalized activity above about 1.9%;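 further: purified mutant Fbw7 with reduced substrate affinity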
# TEAD-YAP block: TEAD-YAP interaction inhibition, primary screen, TEAD-YAP interaction inhibitor project, luminescence, HEK-TIYL cells. TEAD-Gal4/YAP UAS-luciferase luminescence. inhibition, % at 9.12 µM. actives 1.4% (n = 640,000). AID 1259422, 2018; in the data active means inhibition above about 32%;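 further: 0% = median of test compound wells and 100% = reference inhibitor wells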
# MITF inh: MITF inhibitors, primary screen, biochemical, AlphaScreen, human; Microphthalmia-associated transcription factor (Homo sapiens), O75030; AlphaScreen MITF homodimerization, bead proximity signal; inhibition, % at 2.6 µM; actives 0.91% (n = 650,000); in the data active means inhibition above about 50%;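 further: 0% = vehicle wells with protein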
# Target sequence (O75030 whole entry, looked up): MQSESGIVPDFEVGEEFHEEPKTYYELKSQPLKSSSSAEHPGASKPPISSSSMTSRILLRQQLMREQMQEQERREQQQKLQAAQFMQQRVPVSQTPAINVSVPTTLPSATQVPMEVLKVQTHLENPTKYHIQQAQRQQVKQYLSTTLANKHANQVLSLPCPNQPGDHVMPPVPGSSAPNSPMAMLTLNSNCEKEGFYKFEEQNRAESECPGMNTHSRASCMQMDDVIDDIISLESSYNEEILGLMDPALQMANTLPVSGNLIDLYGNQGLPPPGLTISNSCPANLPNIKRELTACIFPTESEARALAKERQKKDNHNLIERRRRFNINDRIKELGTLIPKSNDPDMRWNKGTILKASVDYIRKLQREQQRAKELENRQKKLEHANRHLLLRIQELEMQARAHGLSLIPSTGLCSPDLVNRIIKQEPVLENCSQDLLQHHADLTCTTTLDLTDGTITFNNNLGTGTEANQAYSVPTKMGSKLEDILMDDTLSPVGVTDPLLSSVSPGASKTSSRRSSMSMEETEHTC
# GPR151 activ: activators of human GPR151, primary screen, cell-based, PathHunter beta-arrestin, luminescence | G-protein coupled receptor 151 (Homo sapiens), Q8TDV0 | PathHunter beta-arrestin GPR151 cells | activation, % at 11.2 µM | actives 1% (n = 650,000); in the data active means activation above about 4.9%;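 further: 0% = median of compound wells and 100% = cells with positive control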
# GPR151 conf act: GPR151 activators, triplicate retest, confirmation, cell-based, PathHunter beta-arrestin, luminescence; shares compounds with GPR151 activ; GPR151 PathHunter beta-arrestin cells, 90 min; % of EA-reagent control over plate median; activation, % at 11.2 µM; 6,700 tested, under 10 active; AID 1508609, 2020;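 active means mean percent activation across replicates above the confirmation screen cutoff of 4.91%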
# GPR119 ag: GPR119 activators in beta-arrestin cells, counter-screen for GPR151 activator project, cell-based, PathHunter beta-arrestin, luminescence, triplicate; shares compounds with GPR151 activ; 90 min; 0 = compound-well median, 100 = enzyme-acceptor control; activation, % at 11.2 µM; actives 0.3% (n = 6,700); AID 1508611, 2020;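 active means mean percent activation in the counterscreen above 29.09%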;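 further: counterscreen on off-target GPR119 to flag nonselective hits from the GPR151 activator screen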
# * = called active by the depositor; / = not tested or not shown. Shown are actives, neighbours in structure and some others; about 3.5% of the full set was active somewhere.
SMILES,FBW7 act,TEAD-YAP block,MITF inh,GPR151 activ,GPR151 conf act,GPR119 ag
CCOCCCNCc1ccccc1F,0,-4,38,5.2*,0,3
CCOC(=O)N1CCN(c2c(NC3CCCCCCC3)c(=O)c2=O)CC1,0,2,3,3,/,/
CCCn1c2ccccc2c2nnc(SCC(N)=O)nc21,0,-9,3,1,/,/
CN1CCN(Cc2cccc(OCc3ccccc3)c2)CC1CCO (stereo unspecified),0,-12,15,1,/,/
CC(C)N1C/C(=C\c2ccc3nccnc3c2)C(=O)/C(=C/c2ccc3nccnc3c2)C1,0,-5,-11,0,/,/
O=C(c1cn(-c2ccc(F)cc2F)c(=O)c2ccccc12)N1CCC(Cc2ccccc2)CC1,1,6,9,-1,/,/
CC(=O)NC1C(Oc2cc(C)ccc2C)OC(CO)C(O)C1O (stereo unspecified),0,3,-17,5.8*,0,0
COc1cc(C2C(C(C)=O)=C(O)C(=O)N2CC(=O)O)ccc1O (stereo unspecified),0,1,10,-1,/,/
CN(C)c1ccc(C(=O)N2CCN(Cc3ccc4c(c3)OCO4)CC2)cc1,-1,-12,-5,1,/,/
O=C(NC(NC(=O)c1ccccc1F)c1ccc2c(c1)OCO2)c1ccccc1F,0,1,-3,11*,1,0
CC(C)n1c(-c2csc3ccccc23)nc2c(NCCCN3CCCC3=O)ncnc21,0,5,-2,6.8*,1,-4
O=C1c2cccc3cccc(c23)C(=O)N1/N=C/c1ccccc1,0,-6,-2,-1,/,/
Cn1nccc1Nc1cc(C(=O)NCCOc2ccccc2)c2ccccc2n1,0,3,14,5.3*,-1,-13
Cc1cccc(-n2cc(-c3ccccc3)c3c(NC(C)C)ncnc32)c1,0,-21,7,5.0*,-1,-1
CCCNc1nc(-c2ccc(N3CCN(C)CC3)cc2)nc2c1ncn2-c1ccsc1,0,28,14,-3,/,/
CN(c1ccc(C(=O)Nc2ccc(F)c(Cl)c2)cc1)S(=O)(=O)c1ccccc1,0,3,12,5.4*,0,6
N#CC1=C(N)OC(c2ccccc2)=C(n2cnc([N+](=O)[O-])n2)C1c1ccccc1 (stereo unspecified),0,3,-7,2,/,/
O=C(O)c1ccc(S(=O)(=O)c2ccc(Cl)cc2)c([N+](=O)[O-])c1,-1,-5,3,1,/,/
CCOc1ccc(NC(=O)COc2ccccc2Br)cc1,0,-7,-2,5.0*,0,9
O=C(CCC(=O)Nc1ccc(Br)cc1)N/N=C/c1cccs1,0,-6,-2,6.0*,0,-18
COc1cc(NC(=O)c2nn3c(c2Cl)NC(c2ccccc2)CC3C(F)(F)F)cc([N+](=O)[O-])c1 (stereo unspecified),0,-10,-9,1,/,/
O=C(O)CN(CC(=O)Nc1ccccc1)S(=O)(=O)c1ccc(Br)cc1,0,1,0,-1,/,/
COc1ccc(OC)c(C2NC(=O)NC(C)=C2C(=O)OC2CCCCCC2)c1 (stereo unspecified),0,4,-3,0,/,/
C(=N/N1CCN(c2ccccn2)CC1)/c1cccc(Oc2ccccc2)c1,0,-9,-4,0,/,/
COc1ccc(Cl)cc1NC(=O)Cn1nnc(C(=O)NCCc2ccccc2)c1N,1,8,12,-1,/,/
SMILES,FBW7 act,TEAD-YAP block,MITF inh,GPR151 activ,GPR151 conf act,GPR119 ag
Cc1cc(C)n(-c2cc(NCCNC(=O)C(C)(C)Oc3ccc(Cl)cc3)nc(C)n2)n1,0,10,-18,8.6*,1,0
CCC(C)C(=O)Nc1nc2c(s1)C(=O)CC(C(=O)N(C)Cc1nonc1C)C2 (stereo unspecified),0,-17,-5,5.7*,0,2
O=C(O)CC(NC(=O)C12CC3CC(CC(C3)C1)C2)c1cccc([N+](=O)[O-])c1 (stereo unspecified),0,-13,-4,6.0*,0,0
CCOC(=O)N1CCN(c2c(NCCN3CCCC3)c(=O)c2=O)CC1,0,-6,1,5.5*,1,10
CC(C)[C@@H]1NC(=O)[C@H]2CN(C(=O)c3ccc(Cl)cc3)CCN2C1=O,0,-2,-1,2,/,/
Cc1nn(C)c(C)c1-c1nc(C(=O)NC2CCN(Cc3ccccc3)CC2)cs1,0,-16,8,8.7*,0,-7
NS(=O)(=O)c1ccc(CNC(=S)Nc2ccc(Br)cc2Cl)cc1,0,-6,7,4,/,/
CN(c1ccc(F)cc1)S(=O)(=O)c1ccc2[nH]cc(C(=O)NCC3CCCO3)c(=O)c2c1 (stereo unspecified),0,-1,-5,5.4*,0,0
O=C(c1ccc([N+](=O)[O-])cc1)N1CCC(C(=O)N2CCN(c3ccccc3)CC2)CC1,0,1,10,11*,0,0
O=C(Oc1ccc(/C=N/NC(=O)c2ccccc2[N+](=O)[O-])cc1[N+](=O)[O-])c1ccccc1,0,-7,2,2,/,/
CCC(C)C(=O)Nc1nc2c(s1)C(=O)CC(C(=O)N(C)C(C)C)C2 (stereo unspecified),0,-29,8,-1,/,/
COc1ccc(-c2cc(C(=O)NCC(C)C)on2)cc1OC,0,-32,-7,7.8*,0,1
CC1(C)CC(=O)c2c(oc3c(Cl)cc(NS(=O)(=O)c4ccc5ccccc5c4)cc23)C1,2,0,19,10*,1,14
COc1cccc(-n2c(SCC(=O)N3CCc4ccccc43)nnc2-c2ccncc2)c1,0,11,5,6.4*,0,-1
O=C(Nc1ccc(Cc2ccncc2)cc1)c1cccc(OCc2ccccc2)c1,0,20,1,0,/,/
Cc1oc(-c2ccc(Cl)cc2)nc1CS(=O)CC(=O)NC1CCCCC1 (stereo unspecified),0,-3,12,8.3*,1,-3
O=Cc1cc(C(=O)O)cc2c1OCOC2,0,-4,-7,11*,-1,-6
Cc1ccc(C(=O)NCc2ccc(Cl)cc2)o1,0,-7,5,7.7*,1,-9
